Assay results: PubChem BioAssay (NCI)
About 83,000 compounds went through this panel and 20% of them were active in at least one assay; those are over-represented in the sample as a whole.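 Cell lines were cultured in 96-well plates, exposed to a single compound concentration, and assessed for percent growth 48 hours later.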 Values without a mark were called inactive. Activity calls are given as the source filed them. The calls were made as follows: active = growth percent below 10; inactive = the rest.

What follows are compounds tested on HL-60(TB) leukemia (assay: NCI-60 one-dose screen, 48 h (100 = growth as untreated, 0 = no growth, -100 = all killed)). Settings: 10 µM unless noted.

SMILES | growth
O=[N+]([O-])c1cc(Cl)cc(Cl)c1O | 99.5%
Nc1cc2c([nH]c[n+]2CC#CCCl)c(SCC#CCCl)n1 | -17.8% (active)
O=C1C(Cl)=C(Nc2cccc3ccccc23)C(=O)c2ccccc21 | 71.1%
c1ccc(N2CCN(c3nncc4ccccc34)CC2)nc1 | 96.6%
COc1cccc(-c2cc(-c3cccc(Cl)c3)c(C#N)c(=O)[nH]2)c1 | 36.2%
O=C1OC(c2ccccc2)(c2ccccc2)c2ccsc21 | 86.6%
C=CCSSC1N=CNc2nc[nH]c21 (stereo unspecified) | 32%
Cn1c2ccccc2c2c3c(c4c5cccnc5[nH]c4c21)C(=O)N(O)C3=O | 17.2%
COc1ccc(CNCCCN2C(=O)c3ccc4c5c(ccc(c35)C2=O)C(=O)N(CCCNCCCCNCCCN)C4=O)c(OC)c1OC | 26.2%
CCn1cc(-c2ccnc(NCCNS(=O)(=O)c3cccc4ccccc34)c2)c(-c2cccc(O)c2)n1 | 103%
CN1CCN(c2cc(Nc3cc(C4CC4)[nH]n3)nc(Nc3ccc(CC(=O)NCc4cccc(F)c4)cc3)n2)CC1 | 19.9%
CC[C@H](CO)Nc1nc(NCc2ccccc2)n2ncc(C(C)C)c2n1 | -38.2% (active)
CCN(CC)C(=O)C1=C(C)NC(=O)NC1c1ccc2c(c1)OCO2 (stereo unspecified) | 101%
CNc1ccccc1C(=O)N/N=C/C=C/c1ccccc1 | -32.6% (active)
CC(N)C(=O)NNc1n[nH]c(=S)n1N (stereo unspecified) | 101%
O=C(/C=C/c1ccccc1)n1c(-c2ccc(Cl)cc2)nc2ccccc21 | -3.97% (active)
